The structures appear in SMILES notation. About 3,300 (8.5%) of roughly 39,000 compounds were called active. Only a selection was taken, and actives are over-represented in it overall.

The test system of this assay is HepG2. The assay can be described thus: cytotoxicity call (relative viability < 0.9). The settings on record: 10 µM.
`Cc1cccc(Nc2ccccc2C(=O)O)c1C`: the cytotoxicity call was “inactive”.

With `Cc1ccc(C(=O)N2c3ccccc3Sc3ccccc32)cc1`, the cytotoxicity call was “inactive”.

On to `CCS(=O)(=O)N1CCO[C@]2(COCCN(c3cncnc3)C2)C1`, for which the cytotoxicity call was “inactive”.

For `C[C@H]1CN([C@@H](C)CO)C(=O)c2cc(NC(=O)Nc3ccccc3)ccc2O[C@@H]1CN(C)Cc1ccc(C(F)(F)F)cc1`, the cytotoxicity call was “active”. For the compound `C[C@@H]1CCCCO[C@H](CN(C)C(=O)CCC(F)(F)F)[C@H](C)CN([C@H](C)CO)C(=O)c2cc(NS(=O)(=O)c3ccc(Cl)cc3)ccc2O1`, the cytotoxicity call was “inactive”. Consider `C[C@@H]1CN([C@H](C)CO)C(=O)c2cc(NC(=O)Nc3cccc4ccccc34)ccc2O[C@@H](C)CCCCO[C@H]1CN(C)C(=O)NC1CCCCC1`, for which the cytotoxicity call was “active”. For the compound `CC(=O)O[C@H]1C[C@](C)(O)C2=C[C@@H](O)[C@@](C)(O)[C@@H]2[C@H]2OC(=O)[C@@H](C)[C@@H]21`, the cytotoxicity call was “inactive”. As to `Nc1nc2nc[nH]c2c(=S)[nH]1` [listing 1 of 2 here], the cytotoxicity call is “inactive”. With `C[C@@H]1CN([C@H](C)CO)C(=O)c2cc(NC(=O)CCCCCC(=O)Nc3ccccc3N)ccc2O[C@@H]1CN(C)Cc1ccccc1`, the cytotoxicity call was “inactive”. On to `C[C@H](CO)N1C[C@H](C)[C@H](CN(C)Cc2ccc3c(c2)OCO3)OCCCC[C@H](C)Oc2ccc(NS(=O)(=O)c3ccc(Cl)cc3)cc2C1=O`, for which the cytotoxicity call is “inactive”.

In the case of `C[C@H]1CN([C@@H](C)CO)C(=O)c2c(c3ccccc3n2C)-c2ccccc2CO[C@@H]1CN(C)Cc1ccc(Cl)c(Cl)c1`, the cytotoxicity call is “inactive”. `Nc1nc2nc[nH]c2c(=S)[nH]1` [listing 2 of 2 here]: the cytotoxicity call was “active”. Take `O=C(CN1CCOC1=O)N1CCC2(CCC(=O)N(CCCn3ccnc3)C2)CC1`: the cytotoxicity call was “inactive”. Then `O=C(O)CCCN1C(=O)CSC1=S`, with “inactive”. Regarding `O=C(Nc1ccccc1)c1ccccc1`, the cytotoxicity call is “inactive”. As for `C[C@H]1CN([C@@H](C)CO)C(=O)c2cc(C#Cc3ccccc3)cnc2O[C@@H]1CN(C)S(=O)(=O)c1ccccc1F`, the cytotoxicity call was “inactive”. Consider `C[C@H](CO)N1C[C@H](C)[C@H](CN(C)C(=O)Nc2cccc3ccccc23)Oc2ncc(-c3ccc(F)cc3)cc2C1=O`, for which the cytotoxicity call is “inactive”.

As to `C=c1ccccc1=C1NN=C(CN2CCCC2)O1`, the cytotoxicity call is “inactive”. `C[C@@H]1CCCCO[C@H](CN(C)C(=O)Nc2ccc(C(F)(F)F)cc2)[C@H](C)CN([C@@H](C)CO)C(=O)c2cc(NC(=O)Nc3cccc4ccccc34)ccc2O1`: the cytotoxicity call is “inactive”. As to `C[C@@H]1CN([C@H](C)CO)C(=O)c2cc(NS(=O)(=O)c3ccc(Cl)cc3)ccc2O[C@@H](C)CCCCO[C@@H]1CN(C)Cc1ccc2c(c1)OCO2`, the cytotoxicity call was “inactive”.

As for `COc1ccc(NC(=O)N(C)C[C@H]2OCCCC[C@H](C)Oc3ccc(NC(=O)Nc4ccc(F)cc4)cc3C(=O)N([C@@H](C)CO)C[C@H]2C)cc1`, the cytotoxicity call is “inactive”.

Consider `C[C@@H]1CN([C@@H](C)CO)C(=O)Cc2cc(NS(=O)(=O)c3ccc(Cl)cc3)ccc2O[C@@H]1CN(C)Cc1ccc(C(=O)Nc2ccccc2N)cc1`, for which the cytotoxicity call is “inactive”. On to `CCCNC(=O)[C@@]1(c2ccc([N+](=O)[O-])cc2)CC(=O)N(CC23CC4CC(CC(C4)C2)C3)[C@@H]1c1ccc(CO)cc1I`, for which the cytotoxicity call was “inactive”.

In the case of `C[C@@H]1CCCCO[C@@H](CN(C)S(C)(=O)=O)[C@H](C)CN([C@@H](C)CO)C(=O)c2cc(NS(=O)(=O)c3ccccc3)ccc2O1`, the cytotoxicity call is “inactive”. Then `C[C@H](CO)N1C[C@H](C)[C@H](CN(C)S(=O)(=O)c2ccc(Cl)cc2)OCCCC[C@H](C)Oc2ccc(NC(=O)c3ccccc3)cc2C1=O`, with “inactive”. Consider `C=CCOC(=O)O[C@H]1[C@@H](OC)O[C@H](COC(=O)NCCCCCC(=O)NO)[C@H]2OC(=O)[C@@H](Cc3cccc(Br)c3)C/C=C/C[C@H](Cc3ccccc3)C(=O)O[C@H]12`, for which the cytotoxicity call was “inactive”. Then `C[C@@H]1CCCCO[C@H](CN(C)S(=O)(=O)c2ccccc2)[C@H](C)CN([C@@H](C)CO)C(=O)c2cc(NC(=O)Nc3ccc(F)cc3)ccc2O1`, with “active”; and `COCCNCc1ccc(-c2cc3nccc(Oc4ccc(NC(=S)NC(=O)Cc5ccc(F)cc5)cc4F)c3s2)nc1`, with “active”; and `C[C@@H]1CCCCO[C@H](CN(C)C(=O)Nc2cccc3ccccc23)[C@H](C)CN([C@@H](C)CO)C(=O)c2cc(NS(=O)(=O)c3cn(C)cn3)ccc2O1`, with “inactive”. As to `C[C@@H]1CN([C@H](C)CO)C(=O)c2cccc(NC(=O)Nc3ccc(C(F)(F)F)cc3)c2O[C@H]1CN(C)C(=O)Nc1cccc2ccccc12`, the cytotoxicity call is “active”. Consider `C[C@@H]1CCCCO[C@H](CN(C)Cc2ccncc2)[C@@H](C)CN([C@H](C)CO)C(=O)c2cc(NC(=O)Nc3ccc4c(c3)OCO4)ccc2O1`, for which the cytotoxicity call is “inactive”. For `Cc1cccc(C)c1OC[C@@H](C)N`, the cytotoxicity call is “inactive”. Regarding `C[C@@H]1CCCCO[C@@H](CN(C)C(=O)c2ccncc2)[C@H](C)CN([C@@H](C)CO)C(=O)c2cc(NC(=O)C3CCCCC3)ccc2O1`, the cytotoxicity call is “inactive”.

As to `COc1ccc(NC(=O)N(C)C[C@@H]2OCCCC[C@H](C)Oc3ccc(NS(=O)(=O)c4ccc(OC)cc4)cc3C(=O)N([C@H](C)CO)C[C@@H]2C)cc1`, the cytotoxicity call is “inactive”.

For `CC(C)(C)c1cc(NC(=O)Nc2ccc(-c3cn4c(n3)sc3cc(OCCN5CCOCC5)ccc34)cc2)no1`, the cytotoxicity call was “active”. Next, `CC(C)NC(=O)N(C)C[C@H]1Oc2ccc(NC(=O)CCCN(C)C)cc2CC(=O)N([C@@H](C)CO)C[C@@H]1C`: “inactive”; `C[C@H](CO)N1C[C@H](C)[C@H](CN(C)C(=O)Nc2cccc3ccccc23)Oc2ncc(-c3cccc(F)c3)cc2C1=O`: “inactive”. For `C[C@@H]1CN([C@H](C)CO)C(=O)c2cc(NC(=O)c3ccccc3)ccc2O[C@@H](C)CCCCO[C@H]1CN(C)Cc1ccccc1`, the cytotoxicity call is “active”. As to `COc1ccc(-c2coc3cc(OC)ccc3c2=O)c(O)c1`, the cytotoxicity call is “inactive”. With `CSC[C@H]1O[C@H](n2ccc3c(N)ncnc32)[C@@H](O)[C@H]1O`, the cytotoxicity call was “inactive”.

Take `Cc1noc(C)c1NC(=O)Nc1cccc2c1O[C@@H](CN(C)C(=O)Nc1ccc(C(F)(F)F)cc1)[C@@H](C)CN([C@H](C)CO)C2=O`: the cytotoxicity call was “inactive”. `C[C@@H]1CCCCO[C@@H](CN(C)C(=O)Nc2cccc3ccccc23)[C@H](C)CN([C@@H](C)CO)C(=O)c2cc(NC(=O)Nc3ccc(F)cc3)ccc2O1`: the cytotoxicity call is “inactive”. Consider `CC(C)NC(=O)Nc1ccc2c(c1)CC(=O)N([C@H](C)CO)C[C@H](C)[C@H](CN(C)Cc1ccc(C(=O)O)cc1)O2`, for which the cytotoxicity call was “inactive”.

For the compound `CCc1ccc(NC(=N)N=C(N)N)cc1`, the cytotoxicity call is “inactive”. As to `O=C(C[C@@H]1CC=CCC[C@@H](Cc2ccc(F)cc2)C(=O)OCCNC1=O)N[C@@H](CO)Cc1ccccc1`, the cytotoxicity call is “inactive”.

Regarding `C[C@H](CO)N1C[C@H](C)[C@@H](CN(C)S(=O)(=O)c2ccc(F)cc2)Oc2cc(C#Cc3ccncc3)ccc2S1(=O)=O`, the cytotoxicity call is “inactive”.

`OC[C@@H](O)[C@@H](O)[C@@H](O)/C=N/Nc1ccccc1`: the cytotoxicity call is “inactive”.

For `Cc1noc(C)c1NC(=O)Nc1ccc2c(c1)C(=O)N([C@@H](C)CO)C[C@H](C)[C@@H](CN(C)Cc1ccccc1)OCCCC[C@H](C)O2`, the cytotoxicity call is “inactive”. Take `COc1cc(C=CC(=O)N2CCC=CC2=O)cc(OC)c1OC`: the cytotoxicity call is “active”. For the compound `C[C@H](CO)N1C[C@H](C)[C@H](CN(C)Cc2ccccn2)Oc2ncc(C#Cc3ccc(F)cc3)cc2C1=O`, the cytotoxicity call is “inactive”. For the compound `C[C@@H]1CN([C@@H](C)CO)S(=O)(=O)c2ccc(-c3cccnc3)cc2O[C@H]1CN(C)C(=O)c1cccc(F)c1`, the cytotoxicity call is “inactive”. As to `CC(O)(P(=O)([O-])O)P(=O)([O-])O.[Na+].[Na+]`, the cytotoxicity call was “inactive”. As for `COc1ccc([C@@H]([C@H](Cc2ccccc2)OC(C)=O)N2C[C@@H](CC(=O)N(C)C)[C@H]3[C@@H]([C@@H]2Cc2ccccc2)N(C)O[C@@H]3c2ccccc2)cc1`, the cytotoxicity call was “active”. Next, `C[C@H](CO)N1C[C@H](C)[C@H](CN(C)C(=O)Nc2ccc(C(F)(F)F)cc2)Oc2ccc(NC(=O)Nc3ccc4c(c3)OCO4)cc2C1=O`: “inactive”; `C[C@H](CO)N1C[C@H](C)[C@@H](CN(C)Cc2ccc(-c3ccccc3)cc2)Oc2ccc(NC(=O)Nc3ccc4c(c3)OCO4)cc2CC1=O`: “inactive”; `CO[C@H]1CN(C)C(=O)c2cc(NS(=O)(=O)c3cn(C)cn3)ccc2OC[C@@H](C)N(CCC(F)(F)F)C[C@@H]1C`: “inactive”. With `C[C@H]1CN([C@@H](C)CO)C(=O)c2cccc(NC(=O)CCCCCC(=O)Nc3ccccc3N)c2O[C@@H]1CN(C)S(=O)(=O)c1cn(C)cn1`, the cytotoxicity call is “inactive”. Turning to `C[C@@H]1CCCCO[C@@H](CN(C)S(=O)(=O)c2ccc(F)cc2)[C@H](C)CN([C@@H](C)CO)C(=O)c2cc(NC(=O)C3CCCCC3)ccc2O1`, the cytotoxicity call was “inactive”. As for `C[C@@H]1CCCCO[C@@H](CN(C)Cc2ccc(Cl)c(Cl)c2)[C@@H](C)CN([C@@H](C)CO)C(=O)c2cc(NC(=O)Nc3cccc4ccccc34)ccc2O1`, the cytotoxicity call is “active”. `O=C(/C=C/c1ccc(O)c(O)c1)O[C@H]1[C@H](O)[C@@H](O)[C@H](OCCc2ccc(O)c(O)c2)O[C@@H]1CO`: the cytotoxicity call is “inactive”. As for `C[C@@H]1CN([C@H](C)CO)C(=O)c2cc(NC(=O)Cc3ccccc3)ccc2O[C@@H](C)CCCCO[C@@H]1CN(C)C(=O)Nc1cccc2ccccc12`, the cytotoxicity call is “inactive”. Regarding `COc1ccc(S(=O)(=O)Nc2ccc3c(c2)C(=O)N([C@@H](C)CO)C[C@@H](C)[C@H](CN(C)Cc2ccc(Cl)c(Cl)c2)O3)cc1`, the cytotoxicity call was “active”.

On to `CCOC(=O)c1c(C)c(Cl)c(O)c(Cl)c1O`, for which the cytotoxicity call is “inactive”. For the compound `COc1ccc(S(=O)(=O)N(C)C[C@H]2Oc3c(NS(=O)(=O)c4ccc(C)cc4)cccc3C(=O)N([C@@H](C)CO)C[C@@H]2C)cc1`, the cytotoxicity call is “inactive”. Next, `Cc1noc(C)c1S(=O)(=O)N(C)C[C@H]1OCCCC[C@@H](C)Oc2ccc(N(C)C)cc2C(=O)N([C@@H](C)CO)C[C@@H]1C`: “inactive”; `C[C@@H]1CCCCO[C@@H](CN(C)Cc2ccccc2)[C@H](C)CN([C@@H](C)CO)C(=O)c2cc(NS(=O)(=O)c3cccs3)ccc2O1`: “inactive”. On to `C[C@@H]1CN([C@@H](C)CO)C(=O)Cc2cc(N(C)C)ccc2O[C@H]1CN(C)S(=O)(=O)c1ccc(Cl)cc1`, for which the cytotoxicity call was “inactive”.

Regarding `CCCCCCCCCCCCCCCC(=O)OC[C@H](NC(=O)C(Cl)Cl)[C@H](O)c1ccc([N+](=O)[O-])cc1`, the cytotoxicity call was “inactive”. On to `Nc1ccn([C@@H]2C[C@@H](O)[C@H](CO)O2)c(=O)n1`, for which the cytotoxicity call is “inactive”. Then `Cc1noc(C)c1S(=O)(=O)Nc1ccc2c(c1)C(=O)N([C@H](C)CO)C[C@@H](C)[C@@H](CN(C)Cc1ccncc1)O2`, with “inactive”.

The values above are taken from the antibiotic and cytotoxicity screens of Wong et al. (2023).
